# Paper PMC11062922 (Nature Chemical Biology, 2023)
# Where two headings read alike, the source gives them in different places.
# How the values were obtained:
# Design in all cases: species or system human, MV4-11 + K-562 + COLO205 + SK-N-BE2 + OVCAR-8
# AKT2 = conditions: read-out: apparent Kd, n = 1
# CDK6 = conditions: read-out: apparent Kd, compound concentrations: 100 nM and 1000 nM (sheet 'Samples'), n = 1
# EGFR = conditions: read-out: apparent Kd, compound concentrations: 100 nM and 1000 nM (sheet 'Samples'), n = 1
# MAP2K2 = conditions: read-out: apparent Kd; compound concentrations: 100 nM and 1000 nM (sheet 'Samples'), CATDS: 0.118156666202673; n = 1
# NQO1 = conditions: read-out: apparent Kd; compound concentrations: 100 nM and 1000 nM (sheet 'Samples'), CATDS: 0.17840078958021699; n = 1
# PYGL = conditions: read-out: apparent Kd; compound concentrations: 100 nM and 1000 nM (sheet 'Samples'), CATDS: 0.12425140919606401; n = 1
# RIPK2 = conditions: read-out: apparent Kd; compound concentrations: 100 nM and 1000 nM (sheet 'Samples'), CATDS: 0.17953871866569099; n = 1
# AGPS = conditions: read-out: apparent Kd, compound concentrations: 100 nM and 1000 nM (sheet 'Samples'), n = 1
# NNT = conditions: read-out: apparent Kd; compound concentrations: 100 nM and 1000 nM (sheet 'Samples'), CATDS: 0.50748873234437097; n = 1
# CDK16 = conditions: read-out: apparent Kd; compound concentrations:100 nM and 1000 nM (sheet 'Samples'); n = 1
# CDK17 = conditions: read-out: apparent Kd; compound concentrations:100 nM and 1000 nM (sheet 'Samples'); n = 1
# CDKL5 = conditions: read-out: apparent Kd, n = 1
# DJA1 = system: T1, DJA1; conditions: read-out: apparent Kd; compound concentrations:100 nM and 1000 nM (sheet 'Samples'); n = 1
# T1 construct: gene DNAJA1
# GSK3A = conditions: read-out: apparent Kd; compound concentrations:100 nM and 1000 nM (sheet 'Samples'); n = 1
# GSK3B = conditions: read-out: apparent Kd; compound concentrations:100 nM and 1000 nM (sheet 'Samples'); n = 1
# JAK2 = conditions: read-out: apparent Kd; compound concentrations:100 nM and 1000 nM (sheet 'Samples'); n = 1
# MAPK14 = conditions: read-out: apparent Kd; compound concentrations:100 nM and 1000 nM (sheet 'Samples'); n = 1
# PIK3CA = conditions: read-out: apparent Kd; compound concentrations:100 nM and 1000 nM (sheet 'Samples'); n = 1
# PIK3CD = conditions: read-out: apparent Kd; compound concentrations:100 nM and 1000 nM (sheet 'Samples'); n = 1
# RPS6KA6 = conditions: read-out: apparent Kd; compound concentrations:100 nM and 1000 nM (sheet 'Samples'); n = 1
# CDK9 = conditions: read-out: apparent Kd; compound concentrations: 100 nM and 1000 nM (sheet 'Samples'), CATDS: 8.3924043652499697E-2; n = 1
# CSNK1A1 = conditions: read-out: apparent Kd; compound concentrations: 100 nM and 1000 nM (sheet 'Samples'), CATDS: 8.0672688589635194E-2; n = 1
# CSNK1D = conditions: read-out: apparent Kd; compound concentrations: 100 nM and 1000 nM (sheet 'Samples'), CATDS: 0.220619974671908; n = 1
# CSNK1E = conditions: read-out: apparent Kd; compound concentrations: 100 nM and 1000 nM (sheet 'Samples'), CATDS: 0.1850261885326; n = 1
# RAB14 = conditions: read-out: apparent Kd; compound concentrations: 100 nM and 1000 nM (sheet 'Samples'), CATDS: 7.5249376612815694E-2; n = 1
# RIOK2 = conditions: read-out: apparent Kd; compound concentrations: 100 nM and 1000 nM (sheet 'Samples'), CATDS: 0.19530203573374799; n = 1
# STK26 = conditions: read-out: apparent Kd; compound concentrations: 100 nM and 1000 nM (sheet 'Samples'), CATDS: 8.25311561999897E-2; n = 1
# AKT1 = conditions: read-out: apparent Kd, compound concentrations: 100 nM and 1000 nM (sheet 'Samples'), n = 1
# BMPR1A = conditions: read-out: apparent Kd; compound concentrations: 100 nM and 1000 nM (sheet 'Samples'), CATDS: 0.16431444601058101; n = 1
# CAMK4 = conditions: read-out: apparent Kd; compound concentrations: 100 nM and 1000 nM (sheet 'Samples'), CATDS: 0.11933253309467701; n = 1
# ILK = conditions: read-out: apparent Kd; compound concentrations: 100 nM and 1000 nM (sheet 'Samples'), CATDS: 0.116106966266716; n = 1
# OPA1 = conditions: read-out: apparent Kd; compound concentrations: 100 nM and 1000 nM (sheet 'Samples'), CATDS: 0.52668483019397605; n = 1
# PIK3C3 = conditions: read-out: apparent Kd; compound concentrations: 100 nM and 1000 nM (sheet 'Samples'), CATDS: 0.14677884590005799; n = 1
# CDK10 = conditions: read-out: apparent Kd; compound concentrations: 100 nM and 1000 nM (sheet 'Samples'), CATDS: 0.51704029448555699; n = 1
# [1] = compound concentrations:100 nM and 1000 nM (sheet 'Samples')
smiles,measurement,setting,value
Cn1cncc1-c1ccc2ncnc(Nc3ccc(OCc4ccccc4)cc3)c2c1 [GW320571X],potency estimated from few doses,"AKT2; compound concentrations: 100 nM and 1000 nM (sheet 'Samples'), CATDS: 0.134297871058083",1180 nM
same,potency estimated from few doses,CDK6; CATDS: 0.111886140460168,1880 nM
same,potency estimated from few doses,EGFR; CATDS: 0.20286097232099201,545 nM
same,potency estimated from few doses,MAP2K2,1610 nM
same,potency estimated from few doses,NQO1,676 nM
same,potency estimated from few doses,PYGL,1420 nM
same,potency estimated from few doses,RIPK2,668 nM
Cc1cc(O)cc(C)c1/C=C/c1cncc(C(=O)N(C)C)c1 [GW427984X],potency estimated from few doses,AGPS; CATDS: 0.49272906791281001,1860 nM
same,potency estimated from few doses,NNT,1750 nM
CN1CCC(C(=O)Nc2n[nH]c3nnc(-c4ccccc4)cc23)CC1.Cl [SB-678557-A],potency estimated from few doses,AKT2; [1],2390 nM
same,potency estimated from few doses,CDK16,1070 nM
same,potency estimated from few doses,CDK17,1910 nM
same,potency estimated from few doses,CDKL5; [1],75.2 nM
same,potency estimated from few doses,DJA1,1840 nM
same,potency estimated from few doses,GSK3A,3.32 nM
same,potency estimated from few doses,GSK3B,8.23 nM
same,potency estimated from few doses,JAK2,721 nM
same,potency estimated from few doses,MAPK14,1690 nM
same,potency estimated from few doses,PIK3CA,183 nM
same,potency estimated from few doses,PIK3CD,173 nM
same,potency estimated from few doses,RPS6KA6,1150 nM
c1cnn2ncc(-c3ccnc(NCCCN4CCOCC4)n3)c2c1 [GW683109X],potency estimated from few doses,AGPS; CATDS: 7.5383402334255403E-2,2080 nM
same,potency estimated from few doses,CDK9,1290 nM
same,potency estimated from few doses,"CDKL5; compound concentrations: 100 nM and 1000 nM (sheet 'Samples'), CATDS: 0.33786107354204697",40.1 nM
same,potency estimated from few doses,CSNK1A1,1530 nM
same,potency estimated from few doses,CSNK1D,82.2 nM
same,potency estimated from few doses,CSNK1E,118 nM
same,potency estimated from few doses,RAB14,2100 nM
same,potency estimated from few doses,RIOK2,105 nM
same,potency estimated from few doses,STK26,1390 nM
Cl.O=C(Nc1cccc(-c2nn3ncccc3c2-c2ccnc(Nc3cccnc3)n2)c1)c1c(F)cccc1F [GSK312879A],potency estimated from few doses,AKT1; CATDS: 0.123574579018809,1640 nM
same,potency estimated from few doses,BMPR1A,841 nM
same,potency estimated from few doses,CAMK4,1800 nM
same,potency estimated from few doses,EGFR; CATDS: 0.109679225268286,2310 nM
same,potency estimated from few doses,ILK,1950 nM
same,potency estimated from few doses,OPA1,116 nM
same,potency estimated from few doses,PIK3C3,1070 nM
Cc1cc(Cl)cc2c1NC(=O)C2=NNc1ccc(S(N)(=O)=O)cc1 [GW279320X],potency estimated from few doses,AKT1; CATDS: 0.213173393679812,1720 nM
same,potency estimated from few doses,"AKT2; compound concentrations: 100 nM and 1000 nM (sheet 'Samples'), CATDS: 0.21750959040308801",1630 nM
same,potency estimated from few doses,CDK10,316 nM
same,potency estimated from few doses,CDK6; CATDS: 0.20931890266427899,1810 nM
